Reference: PubChem BioAssay
The source made the active and inactive calls.

What was measured:
[1] = anti-His antibody binders, primary screen, artefact control for SMM control protein annotation, biochemical, small-molecule microarray, 635 nm fluorescence (AID 1128); settings: anti-His Alexa647 antibody binding, higher = more signal;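 note: score merges feature fluorescence with signal-to-noise for each printed compound spot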
[2] = system: Human papillomavirus type 1a E7 protein (residues 1-88); assay: HPV1a E7 small-molecule binders, primary screen, biochemical, small-molecule microarray, residues 1-88, 635 nm (AID 1129); settings: small-molecule microarray binding, fluorescence 635 nm; higher = more signal
[3] = target: Focal adhesion kinase 1 (Homo sapiens) (UniProt Q05397); assay: small-molecule microarray binders of FAK, primary screen, biochemical, 635/667 nm fluorescence, BSA, DTT (AID 1130); settings: PTK2 binding, 635 nm fluorescence, higher = more signal;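 note: composite of spot emission at 667 nm and signal to noise over triplicate slides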
[4] = system: Fibrinogen (Alexa647-labelled); assay: fibrinogen binders on compound microarrays, profiling panel, artefact control for SMM control-protein annotation, biochemical, small-molecule microarray, 635/667 nm fluorescence (AID 1131); settings: fibrinogen-A647 binding fluorescence, higher = more signal;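 note: z-score merges 667 nm fluorescence with per-spot signal-to-noise over triplicate slides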
[5] = target: Follistatin (Homo sapiens) (UniProt P19883); assay: follistatin binders on small-molecule microarrays, primary screen, biochemical, small-molecule microarray, 635/667 nm fluorescence (AID 1132); settings: FST binding, 635 nm fluorescence, higher = more signal
[6] = target: Fibroblast growth factor 2 (Homo sapiens) (UniProt P09038); assay: FGF2 binders on small-molecule microarrays, primary screen, biochemical, small-molecule microarray, 635/667 nm fluorescence (AID 1133); settings: small-molecule microarray binding, FGF2, fluorescence 635/667; higher = more signal
[7] = mitochondrial membrane potential change in A549 cells, profiling panel, cell-based, JC-1 fluorescence, basal, 24 h, 100 nL (AID 1138); settings: higher = more signal;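 note: A549 lung adenocarcinoma cells under basal conditions with no added stimulus; test concentration not given here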
[8] = system: Lefty1; assay: Lefty1 binders on small-molecule microarrays, primary screen, biochemical, small-molecule microarray, 635/667 nm fluorescence (AID 1139); settings: small-molecule microarray binding, fluorescence 635/667; higher = more signal
[9] = system: wheat germ agglutinin (Triticum aestivum), Alexa647-labelled; assay: wheat germ agglutinin binders on compound microarrays, profiling panel, artefact control for SMM control-protein annotation, biochemical, small-molecule microarray, 635/667 nm fluorescence (AID 1140); settings: WGA-A647 binding, 635 nm fluorescence, higher = more signal;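 note: score merges 667 nm feature emission with signal to noise over triplicate slides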
[10] = target: Luciferin 4-monooxygenase (Photinus pyralis) (UniProt P08659); assay: firefly luciferase enzyme inhibitors, primary screen, biochemical, luminescence, purified enzyme, 2006 set (AID 1141); settings: SteadyGlo luminescence, 30 min, higher = more signal, called active from +8 up or from −8 down;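 note: cell-free assay with purified firefly luciferase at 100 ng per well in PBS; test concentration not given here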
Luciferin 4-monooxygenase (Photinus pyralis), sequence (P08659 whole entry, looked up): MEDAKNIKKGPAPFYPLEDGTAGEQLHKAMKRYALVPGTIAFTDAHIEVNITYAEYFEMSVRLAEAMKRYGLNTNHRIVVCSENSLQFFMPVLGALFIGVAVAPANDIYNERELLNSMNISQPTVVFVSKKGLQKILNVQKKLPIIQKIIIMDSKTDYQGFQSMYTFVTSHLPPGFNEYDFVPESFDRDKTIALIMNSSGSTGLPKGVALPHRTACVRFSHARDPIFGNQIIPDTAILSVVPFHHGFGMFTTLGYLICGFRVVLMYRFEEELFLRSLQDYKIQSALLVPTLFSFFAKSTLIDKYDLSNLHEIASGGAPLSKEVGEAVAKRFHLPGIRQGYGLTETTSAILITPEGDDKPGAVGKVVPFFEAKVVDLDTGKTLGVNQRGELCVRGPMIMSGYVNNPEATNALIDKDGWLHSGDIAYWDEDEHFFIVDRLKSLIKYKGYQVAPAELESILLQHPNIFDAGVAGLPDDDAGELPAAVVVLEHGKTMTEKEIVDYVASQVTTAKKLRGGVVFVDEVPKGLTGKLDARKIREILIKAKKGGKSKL

Fibroblast growth factor 2 (Homo sapiens), sequence (P09038 whole entry, looked up): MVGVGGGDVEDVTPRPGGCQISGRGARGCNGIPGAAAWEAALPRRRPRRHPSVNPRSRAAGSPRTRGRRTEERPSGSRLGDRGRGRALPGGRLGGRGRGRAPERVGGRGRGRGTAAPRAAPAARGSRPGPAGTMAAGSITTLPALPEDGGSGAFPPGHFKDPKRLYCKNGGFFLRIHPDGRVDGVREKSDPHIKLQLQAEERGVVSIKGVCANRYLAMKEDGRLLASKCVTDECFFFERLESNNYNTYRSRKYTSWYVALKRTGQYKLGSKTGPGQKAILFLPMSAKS
Focal adhesion kinase 1 (Homo sapiens), sequence (Q05397 whole entry, looked up): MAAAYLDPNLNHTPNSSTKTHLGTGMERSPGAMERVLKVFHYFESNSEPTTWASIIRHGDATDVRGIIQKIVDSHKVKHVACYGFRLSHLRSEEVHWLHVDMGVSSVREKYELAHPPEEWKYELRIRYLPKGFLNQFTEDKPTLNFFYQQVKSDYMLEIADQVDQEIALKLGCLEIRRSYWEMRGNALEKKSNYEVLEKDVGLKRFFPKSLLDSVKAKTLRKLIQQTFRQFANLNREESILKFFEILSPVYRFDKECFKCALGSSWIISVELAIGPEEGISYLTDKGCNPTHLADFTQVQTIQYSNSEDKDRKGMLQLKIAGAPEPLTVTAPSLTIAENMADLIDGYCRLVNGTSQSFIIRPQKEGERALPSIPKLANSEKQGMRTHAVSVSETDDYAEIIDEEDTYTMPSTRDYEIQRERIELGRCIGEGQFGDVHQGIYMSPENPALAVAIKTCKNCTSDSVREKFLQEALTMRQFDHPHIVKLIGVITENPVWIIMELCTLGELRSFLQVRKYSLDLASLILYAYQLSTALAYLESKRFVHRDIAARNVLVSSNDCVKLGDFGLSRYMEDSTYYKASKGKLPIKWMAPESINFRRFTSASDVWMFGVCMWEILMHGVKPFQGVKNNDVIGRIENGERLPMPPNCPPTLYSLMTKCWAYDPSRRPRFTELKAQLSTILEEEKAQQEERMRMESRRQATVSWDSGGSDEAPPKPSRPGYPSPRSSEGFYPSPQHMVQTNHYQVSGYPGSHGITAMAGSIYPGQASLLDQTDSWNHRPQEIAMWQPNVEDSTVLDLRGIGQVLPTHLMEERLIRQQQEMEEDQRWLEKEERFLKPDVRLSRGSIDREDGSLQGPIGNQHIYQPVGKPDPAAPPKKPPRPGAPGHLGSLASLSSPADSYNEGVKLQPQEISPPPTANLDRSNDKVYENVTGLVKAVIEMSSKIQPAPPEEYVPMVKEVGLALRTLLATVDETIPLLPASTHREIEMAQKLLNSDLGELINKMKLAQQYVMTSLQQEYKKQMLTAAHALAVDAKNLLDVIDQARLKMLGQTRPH
Follistatin (Homo sapiens), sequence (P19883 whole entry, looked up): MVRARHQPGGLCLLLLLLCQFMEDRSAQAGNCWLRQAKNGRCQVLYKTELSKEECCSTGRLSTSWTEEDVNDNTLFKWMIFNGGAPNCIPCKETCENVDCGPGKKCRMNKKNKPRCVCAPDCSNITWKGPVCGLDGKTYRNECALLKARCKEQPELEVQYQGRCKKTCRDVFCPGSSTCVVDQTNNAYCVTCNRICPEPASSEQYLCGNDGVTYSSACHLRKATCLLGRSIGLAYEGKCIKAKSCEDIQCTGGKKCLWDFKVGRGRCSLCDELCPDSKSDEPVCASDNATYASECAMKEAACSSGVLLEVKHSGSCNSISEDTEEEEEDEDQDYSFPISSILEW

Structure (SMILES) | composite z-score [1] | composite z-score [2] | composite z-score [3] | composite z-score [4] | composite z-score [5] | composite z-score [6] | z-score [7] | composite z-score [8] | composite z-score [9] | z-score [10]
O=C1C2C=CC(C(O)c3c(F)cccc3Cl)N(Nc3ccccc3)C2C(=O)N1c1ccccc1 (stereo not given) | 0.397 | 1.26 | 0.471 | 1.03 | 1.24 | -0.0407 | 0.555 | 0.464 | 0.816 | 0.429 (inactive)
COC(=O)[C@@]1(Cc2ccc(OC)cc2)[C@H]2c3cc(C(=O)N4CCCC4)n(Cc4ccsc4Br)c3C[C@H]2CN1C(=O)c1ccccc1 | 0.198 | 1.12 | 0.565 | -0.152 | 0.073 | -0.88 | -0.404 | -0.402 | 0.604 | -0.777 (inactive)
C=CCOC(=O)[C@@H]1[C@H]2C(=O)O[C@H](c3ccccc3)[C@H](c3ccccc3)N2[C@H](c2ccc(OCCOC(=O)[C@@H]3C[C@@H]4C(=O)N[C@@H](CCCCN(C)C)C(=O)N4[C@@H]3c3ccc(O)cc3)cc2)[C@@]12C(=O)Nc1ccc(I)cc12 | 1.13 | 0.799 | 0.338 | 0.177 | 1.2 | 1.34 | -1.78 | 0.844 | 0.542 | -2.62 (inactive)
CCN(CC)c1ccc(N2CC=CC34O[C@@H]5/C=C\CCCOC(=O)C5[C@H]3C(=O)N(CCO)[C@@H]4C2=O)cc1 (stereo not given in full) | 0.449 | -0.57 | -0.724 | -0.837 | -0.654 | -1.03 | -0.73 | -0.2 | -0.875 | -0.312 (inactive)
[N-]=[N+]=NCc1ccccc1C[C@]1(C(=O)N2CCOCC2)N=C(c2ccc(OCCCO)cc2)O[C@H]1c1ccccc1N=[N+]=[N-] | 0.595 | 1.23 | 0.0652 | 0.987 | 1.33 | 0.823 | 0.274 | 1.31 | 1.03 | -7.46 (inactive)
[N-]=[N+]=NCc1ccccc1[C@H]1OC(c2ccc(OCCCO)cc2)=N[C@@]1(Cc1ccccc1)C(=O)NCc1ccccc1 | 0.517 | 1.17 | 0.365 | 0.954 | 1.13 | 0.0948 | 1.2 | -0.352 | 0.468 | -0.658 (inactive)
Cc1ccc(S[C@]2(C(=O)NCC(F)(F)F)CC(=O)N(C(C)C)[C@@H]2c2ccc(CO)cc2I)cc1 | -1.45 | -0.68 | -0.188 | -1.11 | -0.366 | 0.0888 | 0.758 | -1.13 | -0.86 | -1.01 (inactive)
CN(C)CCCNC(=O)[C@@]1(c2ccc([N+](=O)[O-])cc2)CC(=O)N(C2CCCCC2)[C@@H]1c1ccc(CO)cc1I | 1.48 | 1.23 | 0.634 | 0.62 | 0.336 | 0.225 | -2.36 | 0.0773 | 0.701 | -0.907 (inactive)
CC(C)(C)OC(=O)CC[C@@]1(C(=O)NCC(O)CO)N=C(c2ccc(OCCCO)cc2)O[C@@H]1c1ccccc1N=[N+]=[N-] (stereo not given in full) | 2.37 | 0.818 | 0.94 | 0.985 | 1.43 | 0.692 | 1.18 | -0.0052 | 0.96 | -10.6 (active)
COc1ccc(C(=O)Nc2ccc(CN3C(=O)[C@@]4(O[C@@H](CC(=O)N5CCC[C@H]5CO)[C@H]([Si](C)(C)c5ccc(OC)cc5)[C@H]4C)c4ccccc43)cc2)cc1 | -0.271 | 1.2 | 1.02 | 0.655 | 1.33 | 1.68 | 3.25 | 1.21 | 0.763 | -2.38 (inactive)
CCCCCCC#C[Si](O[C@H](c1ccccc1)c1cn([C@H](CO)Cc2ccccc2)nn1)(C(C)C)C(C)C | 0.355 | -0.116 | -0.074 | -1.29 | -0.193 | -0.489 | -0.319 | 0.65 | 0.207 | 0.751 (inactive)
CCCCC=C[C@@H](NC(=O)Oc1cccc(C(F)(F)F)c1)c1ccccc1 | 0.291 | 1.21 | 0.0053 | 1.01 | 0.572 | 1.63 | -1.68 | -0.0322 | 1.15 | 1.52 (inactive)
COc1ccc(CCN2C(=O)[C@@]3(c4ccc([N+](=O)[O-])cc4)CC(=O)N(C4CCCCC4)[C@@H]3c3ccc(CO)cc32)cc1 | 0.521 | -0.82 | 0.151 | -0.382 | 1.42 | 1.4 | -0.552 | 0.563 | -0.569 | 0.3 (inactive)
Cc1ccc(C(C)CC(O)C2C=CC3C(=O)N(C)C(=O)C3N2NC(=O)OC(C)(C)C)o1 (stereo not given) | 1.65 | 1.01 | 0.759 | 0.314 | 0.997 | 0.48 | -0.475 | 0.444 | 0.563 | -1.3 (inactive)
C=CCOC(=O)[C@H]1[C@@H]2C(=O)O[C@@H](c3ccccc3)[C@@H](c3ccccc3)N2[C@@H](c2ccc(OCCOC(=O)[C@@H]3C[C@@H]4C(=O)N[C@@H](CCCCN(C)C)C(=O)N4[C@@H]3c3ccc(O)cc3)cc2)[C@]12C(=O)Nc1ccc(I)cc12 | 2.26 | 1.22 | 0.565 | 0.733 | 1.16 | 1.57 | -1.63 | 1.54 | 0.81 | -4.39 (inactive)
O=C(NCc1ccccc1)[C@@]1(CCS(=O)(=O)c2ccccc2)N=C(c2ccc(OCCCO)cc2)O[C@H]1c1ccccc1 | 1.52 | 1.26 | 0.54 | 0.994 | 1.21 | -0.0657 | -0.346 | 0.116 | 1.1 | 0.548 (inactive)
CC(=O)n1cc(C(O)C2C=CC3C(=O)N(C)C(=O)C3N2Nc2ccccc2)c2ccccc21 (stereo not given) | 1.88 | 1.11 | 0.214 | 0.898 | 1.12 | 0.607 | -0.0732 | 0.859 | 0.809 | 0.376 (inactive)
O=C(NCc1ccc(F)cc1)[C@H]1C[C@H]2C(=O)N[C@@H](Cc3ccccc3)C(=O)N2[C@H]1c1ccc(O)cc1 | 1.53 | 0.526 | 0.063 | -0.102 | 1.38 | 1.59 | 0.574 | -0.169 | -0.262 | -0.568 (inactive)
CC1(C)[C@@H]2CC(C(O)C3C=CC4C(=O)N(c5ccccc5)C(=O)C4N3Nc3ccccc3)=C[C@H]1C2 (stereo not given in full) | -0.21 | 0.598 | 1.13 | 0.153 | 0.955 | 0.329 | 1.01 | -0.409 | 0.241 | 0.486 (inactive)
COCCOC(=O)N1C(=O)[C@@]2(c3cc(C#Cc4ccc(OC)cc4)ccc31)[C@H](c1ccc(O)cc1)N1[C@H](c3ccccc3)[C@H](c3ccccc3)OC(=O)[C@H]1[C@@H]2C(=O)NC[C@H](O)c1ccccc1 | 0.522 | 1.22 | -0.0575 | 0.994 | 1.3 | 1.4 | -1.51 | 1.33 | 0.623 | 1.05 (inactive)
COCCCNC(=O)C1N=C(c2ccc(OCCCO)cc2)N(c2ccccc2)O1 (stereo not given) | 1.38 | 1.03 | 0.234 | 0.95 | 1.11 | 0.555 | 0.735 | 0.517 | 0.569 | -10.5 (active)
